According to ChEMBL document CHEMBL3988442, “University of Dundee, Small-Polar-MMV Screening Library” (2021):
For some of these results: Potency and affinity values are given separately.

How the values were obtained:
Parameters in all cases: scale not given: direction of the effect not stated beside the values
[1] = target: Protein translocase subunit SecA (Escherichia coli (strain K12)) (UniProt P10408); experiment: Assay to Identify E. coli SecA ATPase Inhibitors; format: functional; settings: 30 µM
[2] = target: T1, Ubiquitin-activating enzyme e1, putative (Leishmania donovani (strain BPK282A1)) (UniProt E9BSI1); experiment: Leishmania donovani Ubiquitin Activating Enzyme (LdE1); format: functional; settings: 30 µM
T1 sequence (whole entry): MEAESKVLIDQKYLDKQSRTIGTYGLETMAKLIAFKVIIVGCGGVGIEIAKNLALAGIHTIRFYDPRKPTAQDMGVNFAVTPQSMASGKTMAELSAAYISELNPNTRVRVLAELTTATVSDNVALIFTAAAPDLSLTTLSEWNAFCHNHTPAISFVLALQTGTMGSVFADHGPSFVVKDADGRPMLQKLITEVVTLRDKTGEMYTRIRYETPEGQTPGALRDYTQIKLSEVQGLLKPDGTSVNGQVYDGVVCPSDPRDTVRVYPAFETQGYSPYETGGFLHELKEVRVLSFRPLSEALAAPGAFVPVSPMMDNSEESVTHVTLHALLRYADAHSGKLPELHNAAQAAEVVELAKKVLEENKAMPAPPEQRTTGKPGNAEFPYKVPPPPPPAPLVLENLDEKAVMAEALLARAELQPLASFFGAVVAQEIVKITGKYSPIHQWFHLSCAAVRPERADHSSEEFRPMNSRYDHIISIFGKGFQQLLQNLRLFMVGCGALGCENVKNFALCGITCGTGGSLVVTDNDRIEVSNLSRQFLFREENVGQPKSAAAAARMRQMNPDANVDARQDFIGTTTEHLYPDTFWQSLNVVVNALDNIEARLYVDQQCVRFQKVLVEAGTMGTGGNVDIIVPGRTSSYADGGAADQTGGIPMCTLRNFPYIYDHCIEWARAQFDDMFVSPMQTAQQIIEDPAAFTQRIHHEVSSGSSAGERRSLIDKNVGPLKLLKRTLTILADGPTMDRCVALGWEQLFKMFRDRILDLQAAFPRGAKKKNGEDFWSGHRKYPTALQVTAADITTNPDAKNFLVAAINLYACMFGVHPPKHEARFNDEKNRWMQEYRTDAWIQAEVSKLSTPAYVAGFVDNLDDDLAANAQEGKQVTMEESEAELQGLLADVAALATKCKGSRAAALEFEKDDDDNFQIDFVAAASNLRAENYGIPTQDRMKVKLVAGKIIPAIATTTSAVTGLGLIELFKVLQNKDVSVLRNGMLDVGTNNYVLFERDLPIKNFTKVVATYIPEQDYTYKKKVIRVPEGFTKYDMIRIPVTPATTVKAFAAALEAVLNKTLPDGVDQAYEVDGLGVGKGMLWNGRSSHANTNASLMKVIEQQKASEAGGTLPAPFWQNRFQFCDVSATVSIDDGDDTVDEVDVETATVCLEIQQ

[3] = target: AMP-activated protein kinase, AMPK (Homo sapiens) (UniProt P54646+O43741+P54619+Q9UGJ0+Q9Y478+Q13131+Q9UGI9); experiment: AMP-dependent Kinase enzyme assay. An in vitro enzyme assay that detects ADP turnover that is directly proportional to AMPK activity. This uses naive AMPK that is activated during the assay with MK-8722; format: functional; settings: 30 µM
[4] = target: Sialic acid-binding Ig-like lectin 9 (Homo sapiens) (UniProt Q9Y336); experiment: Hs-Siglec9 ALPHAscreen SOP 20170721; settings: 10 µM
Trypanosoma cruzi = experiment: Trypanosoma cruzi phosphomannomutase and mannose-1-phosphate guanylyltransferase assay; format: functional; settings: 10 µM
[5] = target: T2, Arginase-2, mitochondrial (Homo sapiens) (UniProt P78540); experiment: in vitro enzyme assay to detect the production of urea directly proportional to the activity of Arginase II; format: functional; settings: 33.3 µM; note: in the data most compounds retested in dose-response had high values
T2 sequence (whole entry): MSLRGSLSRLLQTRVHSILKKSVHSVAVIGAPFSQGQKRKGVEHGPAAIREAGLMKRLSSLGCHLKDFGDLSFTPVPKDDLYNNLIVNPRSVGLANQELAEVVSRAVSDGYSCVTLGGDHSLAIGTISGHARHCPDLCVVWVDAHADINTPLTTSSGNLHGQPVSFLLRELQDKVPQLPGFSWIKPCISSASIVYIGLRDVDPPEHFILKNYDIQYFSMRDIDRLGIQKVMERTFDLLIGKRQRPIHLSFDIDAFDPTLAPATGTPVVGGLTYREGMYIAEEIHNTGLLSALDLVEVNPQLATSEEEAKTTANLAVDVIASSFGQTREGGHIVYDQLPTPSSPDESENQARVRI

[6] = target: T3, Proteasome subunit beta (Trypanosoma cruzi) (UniProt O96673); experiment: Trypanosoma cruzi proteasome chymotrypsin-like activity (TcProtChymo) assay.; note: in the data most compounds retested in dose-response had high values; format: functional; settings: 9.37 µM
T3 sequence (whole entry): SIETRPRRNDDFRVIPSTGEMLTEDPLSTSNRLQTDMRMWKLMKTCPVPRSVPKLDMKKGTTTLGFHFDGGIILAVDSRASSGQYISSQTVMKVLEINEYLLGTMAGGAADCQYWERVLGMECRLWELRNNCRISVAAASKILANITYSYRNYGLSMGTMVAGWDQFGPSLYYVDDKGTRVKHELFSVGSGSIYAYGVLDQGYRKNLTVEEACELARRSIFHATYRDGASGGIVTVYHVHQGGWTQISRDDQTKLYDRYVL

Homo sapiens = species: Homo sapiens; experiment: To identify inhibition of the IFN signalling (Jak-Stat) pathway via expression of an eGFP reporter gene under the control of an IFN-stimulated response element (ISRE) containing MxA promoter.; format: functional; settings: 30 µM
[7] = target: T4, Tyrosyl-tRNA synthetase, putative (Trypanosoma cruzi (strain CL Brener)) (UniProt Q4DSP6); experiment: Trypanosoma cruzi tyrosyl tRNA synthetase (TcYRS) _High Tyrosine SOP; format: functional; settings: 30 µM; note: in the data most compounds retested in dose-response had high values
T4 sequence (whole entry): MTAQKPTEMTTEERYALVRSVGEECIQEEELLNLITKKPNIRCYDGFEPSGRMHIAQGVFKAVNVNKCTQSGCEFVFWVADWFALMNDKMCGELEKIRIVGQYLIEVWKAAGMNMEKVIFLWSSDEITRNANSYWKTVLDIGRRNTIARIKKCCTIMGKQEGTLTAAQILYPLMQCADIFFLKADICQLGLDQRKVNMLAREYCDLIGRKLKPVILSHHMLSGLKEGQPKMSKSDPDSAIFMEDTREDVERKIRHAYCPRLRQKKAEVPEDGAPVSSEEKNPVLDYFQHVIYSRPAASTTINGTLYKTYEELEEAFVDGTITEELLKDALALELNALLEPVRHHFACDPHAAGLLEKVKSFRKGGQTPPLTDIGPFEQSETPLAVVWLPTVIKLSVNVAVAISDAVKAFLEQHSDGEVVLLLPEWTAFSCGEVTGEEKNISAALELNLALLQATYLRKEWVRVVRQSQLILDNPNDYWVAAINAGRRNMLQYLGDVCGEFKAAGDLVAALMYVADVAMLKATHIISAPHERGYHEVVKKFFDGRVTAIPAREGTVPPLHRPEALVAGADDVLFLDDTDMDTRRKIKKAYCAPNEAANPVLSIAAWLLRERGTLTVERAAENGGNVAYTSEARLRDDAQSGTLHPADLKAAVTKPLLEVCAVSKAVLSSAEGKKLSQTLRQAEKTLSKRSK

[8] = target: T4, Tyrosyl-tRNA synthetase, putative (Trypanosoma cruzi (strain CL Brener)); experiment: Trypanosoma cruzi tyrosyl tRNA synthetase (TcYRS) SOP; format: functional; settings: 30 µM
[9] = target: Chromo domain-containing protein 1 (Saccharomyces cerevisiae (strain ATCC 204508 / S288c) (Baker's yeast)) (UniProt P32657); experiment: ScCHD-1 Enzyme Inhibition Assay; format: functional; settings: 30 µM; note: in the data most compounds retested in dose-response had high values
Chain of Chromo domain-containing protein 1 (Saccharomyces cerevisiae (strain ATCC 204508 / S288c) (Baker's yeast)) (P32657 whole entry, the tested form may be a part): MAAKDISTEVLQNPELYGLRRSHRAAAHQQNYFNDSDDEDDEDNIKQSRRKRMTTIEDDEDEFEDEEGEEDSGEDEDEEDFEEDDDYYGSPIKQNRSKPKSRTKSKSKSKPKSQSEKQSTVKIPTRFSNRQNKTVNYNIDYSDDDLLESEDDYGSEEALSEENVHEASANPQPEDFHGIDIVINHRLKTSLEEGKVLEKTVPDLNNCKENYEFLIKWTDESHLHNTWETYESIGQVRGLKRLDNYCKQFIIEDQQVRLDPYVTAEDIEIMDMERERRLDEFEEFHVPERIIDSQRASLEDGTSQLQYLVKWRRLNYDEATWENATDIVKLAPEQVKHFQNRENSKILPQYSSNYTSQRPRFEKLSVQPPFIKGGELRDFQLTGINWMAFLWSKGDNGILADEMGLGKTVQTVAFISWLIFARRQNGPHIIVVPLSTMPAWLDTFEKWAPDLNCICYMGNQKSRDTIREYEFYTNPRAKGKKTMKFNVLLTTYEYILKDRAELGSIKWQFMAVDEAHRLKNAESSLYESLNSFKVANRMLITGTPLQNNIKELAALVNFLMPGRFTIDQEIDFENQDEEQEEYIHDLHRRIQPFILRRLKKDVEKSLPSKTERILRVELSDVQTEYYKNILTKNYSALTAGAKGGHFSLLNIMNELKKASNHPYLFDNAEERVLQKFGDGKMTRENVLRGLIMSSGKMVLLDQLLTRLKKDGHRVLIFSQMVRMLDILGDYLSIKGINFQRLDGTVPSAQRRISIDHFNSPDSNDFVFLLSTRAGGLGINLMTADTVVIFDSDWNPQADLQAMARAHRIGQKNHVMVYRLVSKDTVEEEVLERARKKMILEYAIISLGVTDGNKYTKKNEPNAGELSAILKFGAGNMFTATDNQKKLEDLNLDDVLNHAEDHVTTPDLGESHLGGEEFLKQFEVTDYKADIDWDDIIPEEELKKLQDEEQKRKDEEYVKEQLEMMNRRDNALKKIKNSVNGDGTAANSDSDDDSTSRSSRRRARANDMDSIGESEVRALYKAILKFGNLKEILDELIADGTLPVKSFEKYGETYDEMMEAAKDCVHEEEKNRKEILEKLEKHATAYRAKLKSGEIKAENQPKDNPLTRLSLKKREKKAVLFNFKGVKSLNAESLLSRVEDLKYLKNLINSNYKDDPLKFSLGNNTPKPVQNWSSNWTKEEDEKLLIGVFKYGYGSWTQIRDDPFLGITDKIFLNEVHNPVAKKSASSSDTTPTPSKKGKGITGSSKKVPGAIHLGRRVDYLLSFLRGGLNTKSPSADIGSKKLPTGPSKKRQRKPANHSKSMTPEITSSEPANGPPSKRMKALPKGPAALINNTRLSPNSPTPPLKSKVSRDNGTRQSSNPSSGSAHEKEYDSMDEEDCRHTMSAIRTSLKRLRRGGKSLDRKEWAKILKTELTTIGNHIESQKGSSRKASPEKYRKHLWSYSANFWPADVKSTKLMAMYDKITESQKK

Chain of Protein translocase subunit SecA (Escherichia coli (strain K12)) (P10408 whole entry): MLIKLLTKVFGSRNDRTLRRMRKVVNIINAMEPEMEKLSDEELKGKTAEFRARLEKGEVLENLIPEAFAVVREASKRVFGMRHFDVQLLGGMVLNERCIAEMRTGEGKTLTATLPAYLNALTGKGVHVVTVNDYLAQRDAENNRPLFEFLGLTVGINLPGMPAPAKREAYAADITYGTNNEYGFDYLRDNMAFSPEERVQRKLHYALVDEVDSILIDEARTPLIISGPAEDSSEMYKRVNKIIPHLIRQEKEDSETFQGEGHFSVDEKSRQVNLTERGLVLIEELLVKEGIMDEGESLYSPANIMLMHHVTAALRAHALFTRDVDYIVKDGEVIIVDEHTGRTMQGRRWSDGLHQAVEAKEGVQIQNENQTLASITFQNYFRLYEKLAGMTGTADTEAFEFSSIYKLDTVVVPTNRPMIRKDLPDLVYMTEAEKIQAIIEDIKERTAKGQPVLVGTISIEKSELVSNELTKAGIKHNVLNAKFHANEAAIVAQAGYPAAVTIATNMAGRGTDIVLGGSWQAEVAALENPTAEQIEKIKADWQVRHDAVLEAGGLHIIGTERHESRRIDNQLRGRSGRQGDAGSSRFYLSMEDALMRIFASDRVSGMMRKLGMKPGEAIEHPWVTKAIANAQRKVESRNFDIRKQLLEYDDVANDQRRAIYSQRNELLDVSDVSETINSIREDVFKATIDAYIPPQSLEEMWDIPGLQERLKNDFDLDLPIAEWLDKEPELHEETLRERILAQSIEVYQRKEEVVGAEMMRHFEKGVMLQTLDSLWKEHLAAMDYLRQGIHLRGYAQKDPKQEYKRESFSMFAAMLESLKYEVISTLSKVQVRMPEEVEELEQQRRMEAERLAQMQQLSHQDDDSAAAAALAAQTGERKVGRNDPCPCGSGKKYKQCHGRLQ
Chain of Sialic acid-binding Ig-like lectin 9 (Homo sapiens) (Q9Y336 whole entry): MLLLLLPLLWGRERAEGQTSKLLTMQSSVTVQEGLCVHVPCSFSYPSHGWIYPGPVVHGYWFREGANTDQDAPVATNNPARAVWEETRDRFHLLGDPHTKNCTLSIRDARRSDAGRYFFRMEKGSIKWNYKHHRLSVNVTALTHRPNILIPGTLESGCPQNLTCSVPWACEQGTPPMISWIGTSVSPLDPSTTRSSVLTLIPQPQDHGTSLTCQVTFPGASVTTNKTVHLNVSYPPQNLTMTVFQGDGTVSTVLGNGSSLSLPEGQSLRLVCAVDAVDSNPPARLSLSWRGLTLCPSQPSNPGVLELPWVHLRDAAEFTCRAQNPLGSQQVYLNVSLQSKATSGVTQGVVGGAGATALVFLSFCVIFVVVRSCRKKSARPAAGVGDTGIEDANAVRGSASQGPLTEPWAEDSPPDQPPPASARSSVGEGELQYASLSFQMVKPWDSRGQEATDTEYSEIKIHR

Compound	Percent Effect [1] [%]	Percent Effect [2] [%]	Percent Effect [3] [%]	Percent Effect [4] [%]	Percent Effect (Trypanosoma cruzi) [%]	Percent Effect [5] [%]	Percent Effect [6] [%]	Percent Effect (Homo sapiens) [%]	Percent Effect [7] [%]	Percent Effect [8] [%]	Percent Effect [9] [%]
CC(C)NC(=O)N1CCc2nc(C(=O)NCc3ccccc3)sc2CC1	-0.812	10.8	5.95	-6.63	-3.42	5.41	18.1	13.3	8.65	17.9	-3.29
O=S1(=O)CCN(Cc2cccnc2)[C@H]2CCN(c3ncccn3)CC[C@H]21	-8.77	-2.7	-0.0275	20.3	-3.91	-0.417	-2.62	16.4	3.96	-1.22	0.188
CCn1ccnc1CN1C[C@@H](CN2CCCC2)[C@@H](CO)C1	-6.84	-2.7	-3.35	7.12	-4.44	-1.91	8.28	-5.58	1.59	7.32	-1.85
COC(=O)c1ccc(C(=O)NS(=O)(=O)c2cncc(Br)c2)cc1	-4.86	0	0.578	3.83	-2.9	-0.952	15.7	26.4	-0.529	2.44	-0.393
COc1cccc(C(=O)Nc2cc(CC(C)C)nn2C)c1	-4.81	-5.2	-7.56	6.82	6.74	-6.41	3.04	11	4.85	14.6	-5.36
CN(Cc1nnc(C2CC2)n1C)C1CCN(Cc2ccon2)C1 (stereo not drawn)	-1.9	21.6	-11.6	-5.53	-2.17	-10	12.6	7.46	5.42	11.1	-7.81
CC(C)(C)NC(=O)C1CSCN1S(=O)(=O)c1cccc(F)c1 (stereo not drawn)	1.74	8.22	-2.49	-2.56	-8.81	0.909	20.2	12.2	3.23	10	-1.73
Oc1cc(CCC2CCCCN2)cc(-c2ccncc2)c1 (stereo not drawn)	-5.49	0	-8.16	0.305	-3.92	0.909	20.1	1.09	2.15	7.5	-3.03
